In article PMC5540273 (PLoS ONE, 2017):

Columns and labels:
Details in all cases: concentration: 1 μM,replicates: in singlicate; n = 1
TESK1 = system: TESK1
TGFBR1 = system: TGFBR1
TGFBR2 = system: TGFBR2
TIE1 = system: TIE1
TIE2 = system: T1, TIE2
T1 construct: gene TEK

TLK1 = system: TLK1
TLK2 = system: TLK2
TNIK = system: TNIK
TNK1 = system: TNK1
TNK2 = system: TNK2
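Note: KINOMEscan kinase panel screen.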

Structure (SMILES)	%Inh (TESK1)	%Inh (TGFBR1)	%Inh (TGFBR2)	%Inh (TIE1)	%Inh (TIE2)	%Inh (TLK1)	%Inh (TLK2)	%Inh (TNIK)	%Inh (TNK1)	%Inh (TNK2)
COc1cc(Nc2nccc(N3CCC(NC(=O)c4cccc(C#N)c4)C3)n2)cc(OC)c1OC (stereo not shown) [GSK1379751]	19%	4%	0%	32%	0%	4%	0%	0%	98.9%	10%
CN1CCN(CCNc2nc3cc(Oc4ccc(NC(=O)Nc5cc(C(F)(F)F)ccc5F)cc4)ccc3[nH]2)CC1.Cl.Cl [GW768504]	0%	6%	4%	89%	60%	0%	2%	0%	30%	0%
Cc1ccc(Nc2ccnc(Nc3ccc4c(c3)CS(=O)(=O)C4)n2)cc1O.Cl [GW579362]	53%	82%	99.4%	88%	56%	30%	35%	68%	85%	80%
CC(=O)Nc1nc2cnc(Nc3cc(NC(=O)c4cccc(CC(C)(C)C#N)c4)ccc3C)nc2s1	0%	9%	0%	20%	2%	0%	0%	0%	7%	0%
Cc1ccc(C(=O)Nc2ccc(Oc3ccc4nc(NC(=O)C5CC5)cn4c3)c(F)c2)c(=O)n1-c1ccccc1	30%	16%	0%	95%	99.4%	0%	0%	18%	64%	0%
O=C(NOCC1CC1)c1cc(Br)c(F)c(F)c1Nc1ccc(I)cc1Cl	0%	0%	0%	0%	16%	47%	0%	12%	0%	0%
Cl.Cl.NC[C@H](CC1CCCCC1)NC(=O)c1ccc(-c2ccnc3[nH]ccc23)s1 [GSK1581428]	0%	0%	0%	100%	0%	1%	4%	12%	0%	0%
